A short description of assay [1]: CCTE_Padilla_ZF_Score.Craniofacial: CCTE's 144 Hour Post-fertilization zebrafish Assay Score for Craniofacial Malformation, Padilla Lab (AID 2284405). In outline:
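Wild-type zebrafish embryos (with chorions), one per well in 10% Hanks', were dosed at 6–8 hpf in sealed plates and kept at 26C. They were rinsed at 5 dpf. At 6 dpf two blinded assessors scored craniofacial malformations by brightfield stereomicroscopy.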

The nature of assay [2]: CCTE_Padilla_ZF_Score.Edema: CCTE's 144 Hour Post-fertilization zebrafish Assay Score for Edema Malformation, Padilla Lab (AID 2284406). An outline of the steps: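 Wild-type zebrafish embryos, one per well in Hanks' solution, dosed at 6-8 hpf, sealed and reared at 26C on a 14:10 h cycle; rinsed on 5 dpf. At 6 dpf, blinded assessors scored edema by stereomicroscopy.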
Assay [3] is described as follows: CCTE_Padilla_ZF_Score.Spine: CCTE's 144 Hour Post-fertilization zebrafish Assay Score for Spine Malformation, Padilla Lab (AID 2284407). An outline of the steps:
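Wild-type zebrafish embryos, one per well in Hanks' solution, dosed at 6–8 hpf in sealed plates at 26C, 14:10 h light:dark; rinsed at 5 dpf. Two blinded assessors scored spinal defects by stereomicroscopy at 6 dpf; fitted versus DMSO.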

Assay [4] in a line: CCTE_Padilla_ZF_Score.Swim_bladder: CCTE's 144 Hour Post-fertilization zebrafish Assay Score for Swim Bladder Malformation, Padilla Lab (AID 2284408). In outline: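 Wild-type zebrafish embryos, one per well in 10% Hanks', dosed at 6–8 hpf, sealed, reared at 26C and rinsed at 5 dpf. Blinded assessors scored uninflated swim bladder by stereomicroscopy at 6 dpf, relative to DMSO.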

A short description of assay [5]: CCTE_Padilla_ZF_Score.Position: CCTE's 144 Hour Post-fertilization zebrafish Assay Score for Position, Padilla Lab (AID 2284409). An outline of the steps: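 Wild-type zebrafish embryos (with chorions) exposed singly from 6–8 hpf in sealed wells of Hanks' solution at 26C, rinsed at 5 dpf. At 6 dpf, blinded assessors scored abnormal water-column position by brightfield stereomicroscopy, relative to DMSO.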

Assay [6] can be described thus: CCTE_Padilla_ZF_Score.Living: CCTE's 144 Hour Post-fertilization zebrafish Assay Score for Viability, Padilla Lab (AID 2284410).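 Note: larval death at 6 dpf judged by absent heartbeat or coagulation.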 In outline:
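Wild-type zebrafish embryos were exposed singly from 6–8 hpf in sealed wells of Hanks' solution at 26C, then rinsed at 5 dpf. At 6 dpf, blinded assessors scored mortality (no heartbeat or coagulation) by stereomicroscopy, fitted against DMSO.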

Assay [7] can be described thus: CCTE_Padilla_ZF_Score.Tail: CCTE's 144 Hour Post-fertilization zebrafish Assay Score for Tail Malformation, Padilla Lab (AID 2284414). An outline of the steps:
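Wild-type zebrafish embryos, one per well in 200 uL 10% Hanks', dosed at 6-8 hpf, sealed, and kept at 26 C on a 14:10 h light cycle. Chemical was rinsed out at 5 dpf. Blinded brightfield scoring of tail defects followed at 6 dpf.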

Assay [8] relates to SRY-box transcription factor 2 (SOX2) Protein Expression, Deisenroth Lab, SOX2 (gene 6657). As to the kind of experiment: CCTE_Deisenroth_DEVTOX-GLR_Endo_SOX2: CCTE's DevTox GLR-Endo Assay Evaluation of SRY-box transcription factor 2 (SOX2) Protein Expression, Deisenroth Lab (AID 2284412; active = hit-call score of the fitted dose curve at least 0.9, where 1 is the maximum). In outline: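 RUES2-GLR human pluripotent cells were seeded 24 h, then differentiated 48 h with two chemical exposures 24 h apart. Cells were fixed, nuclei stained and imaged by high-content microscopy. Endpoint is %SOX2+ cells over cell count, minus 0.2% DMSO control; 10-point series 1 nM–200 uM.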

The test system of assay [9] is SRY-box transcription factor 17 (SOX17) Protein Expression, Deisenroth Lab, SOX17 (gene 64321). Put plainly: CCTE_Deisenroth_DEVTOX-GLR_Endo_SOX17: CCTE's DevTox GLR-Endo Assay Evaluation of SRY-box transcription factor 17 (SOX17) Protein Expression, Deisenroth Lab (AID 2284413). An outline of the steps: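 Endpoint: % change in SOX17+ fraction (SOX17+ cells / cell count) vs 0.2% DMSO solvent control. RUES2-GLR reporter cells, 48 h endoderm differentiation, two doses at 24 h intervals, high-content fluorescence imaging, 5 fields/well.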

Assay [10] deals with Brachyury (BRA) Protein Expression, TBXT (gene 6862). Put plainly: CCTE_Deisenroth_DEVTOX-GLR_Endo_BRA: CCTE's DevTox GLR-Endo Assay Evaluation of Brachyury (BRA) Protein Expression, Deisenroth Lab (AID 2284417). In outline: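 Read-out: BRA+ cell count divided by total cell count by high-content imaging (5 fields per well), expressed relative to 0.2% DMSO solvent control. RUES2-GLR cells dosed twice over a 48 h differentiation; concentrations 1 nM - 200 uM.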

The nature of assay [11]: CCTE_Deisenroth_DEVTOX-GLR_Endo_CellCount: Viability Assessment in CCTE's DevTox GLR-Endo Assay, Deisenroth Lab (AID 2284420). An outline of the steps:
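Human pluripotent RUES2-GLR line; 24 h pre-seed; 48 h endoderm-directed differentiation; 2 doses, q24h; 10 conc., 1 nM - 200 uM; fix + nuclear dye; 5 fields/well imaged; readout = nuclei count, % change vs 0.2% DMSO; n=4.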

Assay [12] deals with SRY-box transcription factor 17 (SOX17) Protein Expression, Deisenroth Lab, SOX17 (gene 64321). Put plainly: CCTE_Deisenroth_DEVTOX-GLR_Pluri_SOX17: CCTE's DevTox GLR-Pluri Assay Evaluation of SRY-box transcription factor 17 (SOX17) Protein Expression, Deisenroth Lab (AID 2284427; active = hit-call score of the fitted dose curve at least 0.9, where 1 is the maximum). In outline:
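Human RUES2-GLR pluripotent line; 24 h seeding, 48 h defined-media differentiation, 2 doses q24h, 10 conc 1 nM - 200 uM. Fix, nuclear stain, image 5 fields/well. Endpoint = %SOX17+ minus 0.2% DMSO; n=4.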

Assay [13] deals with SRY-box transcription factor 2 (SOX2) Protein Expression, Deisenroth Lab, SOX2 (gene 6657). As to the kind of experiment: CCTE_Deisenroth_DEVTOX-GLR_Pluri_SOX2: CCTE's DevTox GLR-Pluri Assay Evaluation of SRY-box transcription factor 2 (SOX2) Protein Expression, Deisenroth Lab (AID 2284428). In outline: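 Steps: seed RUES2-GLR cells for 24 h; start 48 h differentiation in defined media; dose test chemicals at 0 and 24 h (1 nM–200 uM); fix, stain nuclei, image; compute SOX2+ percentage against 0.2% DMSO wells.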

Assay [14] concerns Brachyury (BRA) Protein Expression, Deisenroth Lab, TBXT (gene 6862). As to the kind of experiment: CCTE_Deisenroth_DEVTOX-GLR_Pluri_BRA: CCTE's DevTox GLR-Pluri Assay Evaluation of Brachyury (BRA) Protein Expression, Deisenroth Lab (AID 2284429; active = hit-call score of the fitted dose curve at least 0.9, where 1 is the maximum). In outline:
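Human pluripotent RUES2-GLR cells, seeded 24 h, were differentiated 48 h in defined media with two chemical doses at 24-h intervals (10-point, 1 nM - 200 uM). Readout: percent BRA+ cells by fluorescent reporter imaging, minus 0.2% DMSO control.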

A short description of assay [15]: CCTE_Deisenroth_DEVTOX-GLR_Pluri_CellCount: Viability Assessment in CCTE's DevTox GLR-Pluri Assay Evaluation of Total Cell Counts, Deisenroth Lab (AID 2284430). An outline of the steps: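 RUES2-GLR human pluripotent cells, seeded 24 h, then differentiated 48 h with two chemical exposures 24 h apart; 10-point series 1 nM - 200 uM. Fixed, nuclear-stained, imaged (5 fields/well); nuclei count as % change vs 0.2% DMSO.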

Assay [16] in a line: Tanguay_ZF_120hpf_BRN: Oregon State University Tanguay Lab 120 Hour Post-fertilization zebrafish Assay for Brain Region Malformation (AID 2284402). An outline of the steps:
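Dechorionated wild-type Tropical 5D zebrafish embryos exposed statically from 6 to 120 hpf at 28C, one per well, 0.64% DMSO final. Brain malformation scored at 120 hpf by brightfield as present/absent; dead embryos not scored.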

Assay [17] is described as follows: Tanguay_ZF_120hpf_TCHR: Oregon State University Tanguay Lab 120 Hour Post-fertilization zebrafish Assay for Touch Responsive (AID 2284403). An outline of the steps:
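Dechorionated Tropical 5D wild-type zebrafish embryos, one per well from 6 hpf, were statically exposed to 120 hpf at 28 °C (0.64% DMSO). Touch response was scored present/absent at 120 hpf and not scored in dead larvae.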

Assay [18] in a line: Tanguay_ZF_120hpf_ANY: Oregon State University Tanguay Lab 120 Hour Post-fertilization zebrafish Assay for Any Mortality and Malformation (AID 2284404). In outline: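 Dechorionated Tropical 5D wild-type embryos, one per well from 6 hpf, static exposure in sealed, dark plates at 28C until 120 hpf, 0.64% DMSO final. Brightfield scoring of mortality and malformations as binary presence/absence, pooling 13 morphology endpoints.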

The test system of assay [19] is TTR (gene 7276). As to the kind of experiment: CCTE_GLTED_hTTR_0.125uM: CCTE's human Transthyretin (hTTR) Inhibition Assay, with 0.125uM TTR, Great Lakes Toxicology and Ecology Division (GLTED) Lab (AID 2284431).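 Note: hits lower the fluorescence signal relative to DMSO baseline.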 An outline of the steps: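 Fluorescence (380 ex, 475 em) reported the ANSA probe remaining bound to 0.125uM human transthyretin. Chemicals were incubated with the protein for 2 hours; activity was scored as loss of signal against DMSO negative control.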

Records with an inconclusive call do not appear. Active and inactive are the calls of the source. Rule for the calls, unless noted: active = hit-call score of the fitted dose curve at least 0.9, where 1 is the maximum; inactive = score below 0.9.

Usually AC50 stands for the concentration at which the activity in the assay is half-maximal.

On to `NC(C(F)(F)F)C(F)(F)F`, for which the outcome in assay [1], in assay [2], in assay [3], in assay [4], in assay [5] and in assay [6] was inactive. Moreover, the compound was classed as inactive in assay [7].

For the compound `CN(C)CCOC(c1ccccc1)c1ccccc1`, the half-maximal activity concentration (AC50) was 2.01 µM (active) in assay [8]; 54.7 µM (active) in [9]; 46.8 µM (active) in [10]; 61.7 µM (active) in assay [11]; 36.2 µM (active) in [12]; 83.2 µM (active) in assay [13]. Besides, the AC50 in [14] was 19.8 µM (active). Further, in assay [15], the compound was called inactive.

Turning to `O=C1NS(=O)(=O)c2ccccc21`, the compound was classed as inactive in [9], in assay [10], in assay [11], in assay [12], in [13] and in assay [14]. Further, the outcome in assay [15] was inactive.

On to `O=P(O)(O)CCC(F)(F)C(F)(F)C(F)(F)C(F)(F)C(F)(F)C(F)(F)C(F)(F)C(F)(F)F`, for which the compound was called inactive in [16], in assay [17], in [18], in assay [1], in assay [3] and in [7]. Besides, the half-maximal activity concentration (AC50) in assay [2] is 1.69 µM (active); in [4] it was 10 µM (active); in [5] it was 65.2 µM (active); in assay [6], 11.8 µM (active).

Take `FC(F)(F)C1(F)C(F)(F)C(F)(F)C(F)(F)C(F)(C(F)(F)F)C1(F)F` (configuration not stated): the compound was classed as inactive in [1], in assay [2], in assay [3], in assay [4], in assay [5] and in [6]. In addition, the result in assay [7] was inactive.

For `CCCCCCCCCCCC(=O)O`, the AC50 in assay [19] is 3.05 µM (active).

Regarding `CC(=O)Nc1ccc(O)cc1`, the result in assay [9], in assay [10], in [11], in assay [12], in [13] and in assay [14] was inactive. In [15], the compound was classed as inactive.

On to `CCCCCCc1ccc(N)cc1`, for which the AC50 in assay [19] was 9.58 µM (active).

Turning to `FC(F)=C(F)C(F)(F)C(F)(F)C(F)(F)C(F)F`, the compound was called inactive in assay [1], in assay [2], in [3], in assay [4], in assay [5] and in [6]. Further, the compound was called inactive in assay [7].

In the case of `CN(Cc1cnc2nc(N)nc(N)c2n1)c1ccc(C(=O)N[C@@H](CCC(=O)O)C(=O)O)cc1`, the AC50 in assay [9] is 0.319 µM (active); in assay [10], 0.329 µM (active); in assay [11], 0.361 µM (active); in assay [13], 0.0314 µM (active). Further, the compound was classed as inactive in assay [12], in assay [14] and in assay [15].

The record behind these values is PubChem BioAssay (EPA / NIEHS).
